Laboratory results as given in PubChem BioAssay.
Active and inactive are the calls of the source.

What was measured:
[1] = binders of probe aFSTL3 on microarray, primary screen, stem cell growth factor project, biochemical, small-molecule microarray, fluorescence 635/667 (AID 1064); details: higher = more signal;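 note: measures binding of the biotinylated anti-FSTL3 antibody to printed compounds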
[2] = binders from COS7 lysate, DM2A8 probe, primary screen, torsin A project, cell lysate, small-molecule microarray, fluorescence 635/667 (AID 1065); details: higher = more signal, COS7 lysate expressing mutant human TOR1A
[3] = binders of probe aFGF2 on microarray, primary screen, stem cell growth factor project, biochemical, small-molecule microarray, fluorescence 635/667 (AID 1067); details: higher = more signal;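 note: measures binding of biotinylated aFGF2 protein to printed compounds on slides; z-score merges feature fluorescence and signal-to-noise across triplicate slides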
[4] = binders of probe aFGF10 on microarray, primary screen, stem cell growth factor project, biochemical, small-molecule microarray, fluorescence 635/667 (AID 1071); details: higher = more signal;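 note: score merges 667 nm spot intensity and signal to noise from triplicate slides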
[5] = molecular target: Neurogenic locus notch homolog protein 2 (Homo sapiens) (UniProt Q04721); assay: Notch2 binders on small-molecule microarrays, primary screen, biochemical, small-molecule microarray, 635 nm fluorescence, stem cell growth factors (AID 1073); details: Notch2 binding, higher = more signal
Chain of Neurogenic locus notch homolog protein 2 (Homo sapiens) (Q04721 whole entry, looked up, canonical isoform): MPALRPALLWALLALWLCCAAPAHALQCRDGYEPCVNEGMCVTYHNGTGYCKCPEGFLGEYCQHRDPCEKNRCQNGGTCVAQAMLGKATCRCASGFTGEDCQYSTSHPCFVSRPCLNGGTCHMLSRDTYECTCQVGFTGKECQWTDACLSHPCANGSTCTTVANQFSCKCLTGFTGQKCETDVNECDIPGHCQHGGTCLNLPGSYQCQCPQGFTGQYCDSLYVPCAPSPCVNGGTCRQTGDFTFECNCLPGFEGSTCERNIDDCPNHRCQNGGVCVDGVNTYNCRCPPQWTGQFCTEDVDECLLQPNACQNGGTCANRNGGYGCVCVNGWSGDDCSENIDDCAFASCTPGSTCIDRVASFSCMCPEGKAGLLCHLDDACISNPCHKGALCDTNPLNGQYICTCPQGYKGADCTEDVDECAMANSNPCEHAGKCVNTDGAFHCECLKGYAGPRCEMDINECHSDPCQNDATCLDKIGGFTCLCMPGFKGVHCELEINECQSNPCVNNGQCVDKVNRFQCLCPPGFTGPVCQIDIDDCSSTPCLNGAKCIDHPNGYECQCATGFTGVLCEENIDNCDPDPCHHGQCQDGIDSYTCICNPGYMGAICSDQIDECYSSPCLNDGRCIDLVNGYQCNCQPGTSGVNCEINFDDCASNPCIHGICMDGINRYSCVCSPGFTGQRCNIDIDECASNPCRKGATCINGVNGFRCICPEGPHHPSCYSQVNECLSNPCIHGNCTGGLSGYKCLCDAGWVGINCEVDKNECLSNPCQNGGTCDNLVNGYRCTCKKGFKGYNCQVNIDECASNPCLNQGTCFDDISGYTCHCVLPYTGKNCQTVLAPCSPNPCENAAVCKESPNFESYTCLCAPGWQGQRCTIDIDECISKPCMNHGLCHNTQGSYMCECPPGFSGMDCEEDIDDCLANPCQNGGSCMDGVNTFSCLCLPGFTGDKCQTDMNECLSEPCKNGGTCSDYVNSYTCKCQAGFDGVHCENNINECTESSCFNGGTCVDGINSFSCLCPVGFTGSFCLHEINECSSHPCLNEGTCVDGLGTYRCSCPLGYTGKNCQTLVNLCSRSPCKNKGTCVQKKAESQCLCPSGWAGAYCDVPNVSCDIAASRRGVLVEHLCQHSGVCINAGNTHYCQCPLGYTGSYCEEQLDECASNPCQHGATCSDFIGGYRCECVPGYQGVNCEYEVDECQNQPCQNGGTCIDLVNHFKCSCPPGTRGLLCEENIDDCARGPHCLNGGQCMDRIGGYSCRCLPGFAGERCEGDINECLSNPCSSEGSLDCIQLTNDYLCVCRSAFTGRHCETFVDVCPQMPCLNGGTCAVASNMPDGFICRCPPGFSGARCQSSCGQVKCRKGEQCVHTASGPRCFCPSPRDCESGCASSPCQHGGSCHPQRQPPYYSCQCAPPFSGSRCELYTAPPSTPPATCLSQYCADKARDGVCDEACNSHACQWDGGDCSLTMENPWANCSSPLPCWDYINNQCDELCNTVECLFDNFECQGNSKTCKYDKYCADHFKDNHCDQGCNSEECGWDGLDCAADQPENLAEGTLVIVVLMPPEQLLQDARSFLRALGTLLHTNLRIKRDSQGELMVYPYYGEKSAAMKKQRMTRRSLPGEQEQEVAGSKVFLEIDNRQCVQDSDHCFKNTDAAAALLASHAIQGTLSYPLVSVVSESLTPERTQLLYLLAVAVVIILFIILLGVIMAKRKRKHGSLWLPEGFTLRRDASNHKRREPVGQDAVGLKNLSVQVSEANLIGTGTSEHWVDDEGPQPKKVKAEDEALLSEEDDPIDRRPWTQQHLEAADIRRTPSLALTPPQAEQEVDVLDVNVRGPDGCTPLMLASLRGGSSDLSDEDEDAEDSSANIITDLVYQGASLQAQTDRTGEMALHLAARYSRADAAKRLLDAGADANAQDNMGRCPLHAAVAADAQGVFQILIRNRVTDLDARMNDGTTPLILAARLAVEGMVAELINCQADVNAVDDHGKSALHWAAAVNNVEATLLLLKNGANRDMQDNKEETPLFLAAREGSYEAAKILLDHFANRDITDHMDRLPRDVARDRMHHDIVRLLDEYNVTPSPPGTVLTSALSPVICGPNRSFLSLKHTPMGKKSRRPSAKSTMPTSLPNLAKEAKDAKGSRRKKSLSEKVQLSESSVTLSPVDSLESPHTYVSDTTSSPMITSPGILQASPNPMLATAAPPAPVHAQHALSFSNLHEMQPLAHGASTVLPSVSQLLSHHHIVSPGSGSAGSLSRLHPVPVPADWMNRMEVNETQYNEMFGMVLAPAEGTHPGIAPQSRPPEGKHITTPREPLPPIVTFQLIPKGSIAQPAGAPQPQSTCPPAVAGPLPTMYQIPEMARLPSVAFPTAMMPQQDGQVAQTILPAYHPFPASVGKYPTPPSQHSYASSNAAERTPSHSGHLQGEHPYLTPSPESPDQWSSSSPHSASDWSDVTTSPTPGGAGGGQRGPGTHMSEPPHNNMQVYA

[6] = molecular target: Pro-neuregulin-1, membrane-bound isoform (Homo sapiens) (UniProt Q02297); assay: NRG1 binders on small-molecule microarrays, primary screen, psychiatric disease protein project, biochemical, small-molecule microarray, fluorescence 635/667 (AID 1075); details: NRG1 binding, 635 nm fluorescence, higher = more signal;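 note: score combines 667 nm spot fluorescence with signal to noise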
Chain of Pro-neuregulin-1, membrane-bound isoform (Homo sapiens) (Q02297 whole entry, looked up, the tested form may be a part, canonical isoform): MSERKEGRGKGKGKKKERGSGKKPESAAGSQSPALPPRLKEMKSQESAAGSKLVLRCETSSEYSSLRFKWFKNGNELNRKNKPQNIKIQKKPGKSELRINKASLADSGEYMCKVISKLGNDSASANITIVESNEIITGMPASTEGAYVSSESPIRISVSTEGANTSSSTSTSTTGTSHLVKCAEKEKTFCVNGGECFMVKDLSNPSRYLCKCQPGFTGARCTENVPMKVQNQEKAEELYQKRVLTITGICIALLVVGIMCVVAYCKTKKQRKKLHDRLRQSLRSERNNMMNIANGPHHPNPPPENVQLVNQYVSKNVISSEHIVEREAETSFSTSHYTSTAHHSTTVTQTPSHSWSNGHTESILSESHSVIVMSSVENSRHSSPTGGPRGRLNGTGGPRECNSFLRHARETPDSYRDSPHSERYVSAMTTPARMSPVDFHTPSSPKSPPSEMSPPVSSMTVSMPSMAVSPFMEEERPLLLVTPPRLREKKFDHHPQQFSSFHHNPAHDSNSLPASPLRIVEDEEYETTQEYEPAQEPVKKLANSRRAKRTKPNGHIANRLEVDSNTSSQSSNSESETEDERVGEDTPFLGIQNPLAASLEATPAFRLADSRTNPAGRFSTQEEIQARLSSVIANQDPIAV

[7] = system: Neuregulin-1 EGF-like domain; assay: binders of neuregulin-1 EGF-like domain, primary screen, biochemical, small-molecule microarray, 635 nm fluorescence (AID 1081); details: small-molecule microarray binding, higher = more signal;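 note: binding of the protein to compounds printed on small-molecule microarray slides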
[8] = FRG1 promoter luciferase signal modulators, primary screen, FRG1 inhibition for FSHD, cell-based, C2C12 myotubes, firefly/Renilla luciferase, luminescence (AID 1084); details: higher = more signal, called active from +8 up or from −8 down
[9] = binders of probe aFST on microarray, primary screen, stem cell growth factor project, biochemical, small-molecule microarray, fluorescence 635/667 (AID 1086); details: higher = more signal;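 note: score merges 667 nm fluorescence with signal-to-noise of each printed compound spot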
[10] = binders of probe aHhip on microarray, primary screen, stem cell growth factor project, biochemical, small-molecule microarray, fluorescence 635/667 (AID 1087); details: higher = more signal;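 note: score merges spot fluorescence at 667nm with spot signal to noise ratio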
[11] = system: PRMT1 (protein arginine N-methyltransferase 1); assay: PRMT1 binders on small-molecule microarrays, primary screen, biochemical, small-molecule microarray, 635 nm fluorescence (AID 1088); details: small-molecule microarray binding, higher = more signal;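 note: binding of Prmt1 protein to compounds spotted on small-molecule microarray slides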
[12] = yeast growth modulation, basal conditions, primary screen, YJM789 clinical isolate, OD600, 24 h (AID 1089);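 note: growth of clinical yeast isolate S. cerevisiae YJM 789 seeded 1000 cells per well; test concentration not given here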; details: S. cerevisiae YJM789 growth, higher = more signal, called active from +8 up or from −8 down
[13] = fission yeast growth modulation, primary screen, strain 972, OD600, 24 h, no modulator (AID 1090);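 note: basal condition with compound alone and no growth modifier present; test concentration not given here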; details: S. pombe 972 growth, higher = more signal, called active from +8 up or from −8 down
[14] = S. cerevisiae growth modulation with rapamycin, primary screen, strain BY4716, OD600, 96 h (AID 1091); details: higher = more signal, called active from +8 up or from −8 down; note: test concentration not given here
[15] = molecular target: Torsin-1A-interacting protein 2 (Homo sapiens) (UniProt Q8NFQ8); assay: LULL1 binders on small-molecule microarray, primary screen, cell lysate, human LULL1 lysate, 635/667 nm fluorescence (AID 1092); details: hLULL1 lysate binding, 635 nm fluorescence, higher = more signal;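 note: probe is lysate of COS7 cells overexpressing human LULL1; score merges per-feature 667 nm fluorescence with signal-to-noise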
Chain of Torsin-1A-interacting protein 2 (Homo sapiens) (Q8NFQ8 whole entry, looked up): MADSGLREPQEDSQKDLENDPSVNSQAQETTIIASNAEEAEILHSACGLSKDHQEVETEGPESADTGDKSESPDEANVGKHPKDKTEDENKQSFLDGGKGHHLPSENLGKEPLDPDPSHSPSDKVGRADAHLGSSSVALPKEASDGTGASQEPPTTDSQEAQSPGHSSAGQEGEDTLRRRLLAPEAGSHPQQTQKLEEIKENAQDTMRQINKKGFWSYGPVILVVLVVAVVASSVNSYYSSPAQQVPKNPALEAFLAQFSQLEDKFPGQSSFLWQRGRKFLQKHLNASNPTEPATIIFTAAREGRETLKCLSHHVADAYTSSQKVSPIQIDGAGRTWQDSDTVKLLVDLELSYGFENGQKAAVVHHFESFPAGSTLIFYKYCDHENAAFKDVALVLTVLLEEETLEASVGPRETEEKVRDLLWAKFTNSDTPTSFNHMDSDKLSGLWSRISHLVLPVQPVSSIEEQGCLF

[16] = E. coli growth modulation, two-sided OD650, primary screen, E. coli filamentation project, strain DRC41, 24 h (AID 1093); details: OD650, 24 h, higher = more signal, called active from +8 up or from −8 down;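 note: MC1000 strain lacking acrAB efflux and sulA so SOS filamentation is blocked; test concentration not given here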
[17] = small-molecule microarray binders of probe aLefty2, primary screen, biochemical, biotinylated probe, 635/667 nm fluorescence (AID 1094); details: higher = more signal;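 note: score merges spot fluorescence near 667 nm with spot signal-to-noise ratio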
[18] = system: Noggin (protein binding on small-molecule microarray); assay: Noggin binders on small-molecule microarray, primary screen, biochemical, 635/667 nm fluorescence (AID 1095); details: 635 nm fluorescence, higher = more signal;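 note: score merges 667 nm feature fluorescence with signal to noise over triplicate slides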
[19] = molecular target: Neurogenic locus notch homolog protein 3 (Homo sapiens) (UniProt Q9UM47); assay: NOTCH3 binders on small-molecule microarray, primary screen, biochemical, 635/667 nm fluorescence (AID 1096); details: NOTCH3 binding, 635 nm fluorescence, higher = more signal
[20] = small-molecule microarray binders of probe aEGFR, primary screen, biochemical, biotinylated probe, 635/667 nm fluorescence (AID 1097); details: higher = more signal;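 note: probe is a biotinylated anti-EGFR antibody binding compounds printed on slides; score combines fluorescence near 667 nm and signal to noise of each spot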

Molecule C[N+](C)(C)CCCC[C@@H]1NC(=O)[C@H]2C[C@@H](C(=O)NCCCCCNC(=O)CS)[C@@H](c3cccc(OCCO)c3)N2C1=O has a composite z-score [1] of -0.121, a composite z-score [2] of 0.348 and a composite z-score [3] of -0.102. The composite z-score [4] was 0.0107, the composite z-score [5] was -0.324 and the composite z-score [6] was 1.5. For the same molecule, the composite z-score [7] was 0.785, the z-score [8] was -0.474 (inactive) and the composite z-score [9] was 0.0685. The composite z-score [10] was 0.0373, the composite z-score [11] was -0.248 and the z-score [12] was -0.802 (inactive). The z-score [13] was -0.693 (inactive), the z-score [14] was -0.451 (inactive) and the composite z-score [15] was 1.36. For the same molecule, the z-score [16] was 0.469 (inactive), the composite z-score [17] was -0.152 and the composite z-score [18] was 0.378. It also gave a composite z-score [19] of -0.36 and a composite z-score [20] of -0.127.
CN(C)CCCCNC(=O)[C@H]1C[C@H]2C(=O)NCC(=O)N2[C@H]1c1ccc(O)cc1 gave a composite z-score [1] of -0.772, a composite z-score [2] of -1.42 and a composite z-score [3] of -0.273. The composite z-score [4] was -0.814, the composite z-score [5] was -0.929 and the composite z-score [6] was 0.68. For the same molecule, the composite z-score [7] was 1.07, the z-score [8] was 5.11 (inactive) and the composite z-score [9] was 0.0525. The composite z-score [10] was -0.407, the composite z-score [11] was 0.784 and the z-score [12] was 0.873 (inactive). For the same molecule, the z-score [13] was 0.981 (inactive), the z-score [14] was 0.144 (inactive) and the composite z-score [15] was 1.21. For the same molecule, the z-score [16] was 0.187 (inactive), the composite z-score [17] was -0.189 and the composite z-score [18] was 0.15. For the same molecule, the composite z-score [19] was 0.408 and the composite z-score [20] was -0.139.
Molecule C=CC1c2cc(O)c(OC)cc2CCN1C (stereo not given) has a composite z-score [1] of 0.0043, a composite z-score [2] of -0.231 and a composite z-score [3] of -0.103. The composite z-score [4] was 0.275, the composite z-score [5] was -0.208 and the composite z-score [6] was 0.0582. For the same molecule, the composite z-score [7] was 1.06, the z-score [8] was -0.201 (inactive) and the composite z-score [9] was 0.0531. For the same molecule, the composite z-score [10] was 0.0373, the composite z-score [11] was -0.648 and the z-score [12] was -0.763 (inactive). For the same molecule, the z-score [13] was -0.819 (inactive), the z-score [14] was 0.0904 (inactive) and the composite z-score [15] was 0.134. For the same molecule, the z-score [16] was -0.223 (inactive), the composite z-score [17] was 0.0112 and the composite z-score [18] was -0.542. For the same molecule, the composite z-score [19] was -0.821 and the composite z-score [20] was -0.135.
Work on C=CCOC(=O)[C@H]1[C@@H]2C(=O)O[C@@H](c3ccccc3)[C@@H](c3ccccc3)N2[C@@H](c2ccc(OCCOC(=O)[C@@H]3C[C@@H]4C(=O)N[C@@H](CCCC[N+](C)(C)C)C(=O)N4[C@@H]3c3ccc(O)cc3)cc2)[C@]12C(=O)Nc1ccc(I)cc12 yielded a composite z-score [1] of -0.291, a composite z-score [2] of 0.857 and a composite z-score [3] of 0.0559. It also gave a composite z-score [4] of 0.719, a composite z-score [5] of 1.24 and a composite z-score [6] of 1.44. The composite z-score [7] was 1.11, the z-score [8] was 0.687 (inactive) and the composite z-score [9] was 0.365. For the same molecule, the composite z-score [10] was -0.0088, the composite z-score [11] was 1.53 and the z-score [12] was 2.31 (inactive). For the same molecule, the z-score [13] was -1.21 (inactive), the z-score [14] was 1.34 (inactive) and the composite z-score [15] was 2.44. The z-score [16] was -1.94 (inactive), the composite z-score [17] was -0.09 and the composite z-score [18] was 1.31. It also gave a composite z-score [19] of 1.14 and a composite z-score [20] of 0.06.
In the case of C=CCN1C(=O)[C@@]2(O[C@@H](CCn3cc([C@H](O)c4ccccc4)nn3)[C@H]([Si](C)(C)c3ccc(OC)cc3)[C@H]2C)c2cc(N3C(=O)c4cccc5cccc3c45)ccc21, the composite z-score [1] is reported as 0.241, the composite z-score [2] is reported as -0.477 and the composite z-score [3] is reported as -0.151. It also gave a composite z-score [4] of -0.215, a composite z-score [5] of -0.902 and a composite z-score [6] of 0.548. The composite z-score [7] was 0.482, the z-score [8] was -1.04 (inactive) and the composite z-score [9] was -0.365. The composite z-score [10] was -0.271, the composite z-score [11] was 0.183 and the z-score [12] was 0.584 (inactive). The z-score [13] was 1.18 (inactive), the z-score [14] was 1.31 (inactive) and the composite z-score [15] was 1.5. For the same molecule, the z-score [16] was -0.76 (inactive), the composite z-score [17] was -0.189 and the composite z-score [18] was -0.684. For the same molecule, the composite z-score [19] was -0.193 and the composite z-score [20] was -0.199.
